Assay in all cases: DAPPL (digital affinity profiling via proximity ligation, sequencing); 10 mM Tris-HCl pH 7.5, 50 mM NaCl, 1 mM DTT, 4% glycerol, room temperature, 30 min; GST-TFs on glutathione beads, 16-mer random dsDNA library, 0.1% formaldehyde crosslink after washing; high values mean tight binding
Holding throughout (conditions): protein: recombinant; tags: N-terminal GST; dsDNA, one strand shown

One experiment has as its target T1, ELK1 (Homo sapiens, UniProt P19419 1-428).
T1 sequence: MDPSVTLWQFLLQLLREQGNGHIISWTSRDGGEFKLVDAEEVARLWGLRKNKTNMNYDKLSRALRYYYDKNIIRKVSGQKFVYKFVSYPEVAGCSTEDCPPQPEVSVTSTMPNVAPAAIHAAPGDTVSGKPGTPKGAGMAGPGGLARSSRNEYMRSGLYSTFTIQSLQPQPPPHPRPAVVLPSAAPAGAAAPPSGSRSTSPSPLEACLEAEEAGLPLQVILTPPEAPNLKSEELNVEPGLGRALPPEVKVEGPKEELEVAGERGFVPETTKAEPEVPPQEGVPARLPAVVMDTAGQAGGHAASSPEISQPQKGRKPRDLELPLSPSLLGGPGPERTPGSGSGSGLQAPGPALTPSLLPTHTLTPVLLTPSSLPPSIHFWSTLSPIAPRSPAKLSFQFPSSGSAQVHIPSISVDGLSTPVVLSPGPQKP
In a few lines: (§1)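 Binding signal is given per hexamer as its read frequency for a factor divided by its frequency in the tag-only sample. GST-fused human transcription factors were expressed in yeast, captured on glutathione beads, barcoded with DNA and pooled with that sample, then incubated with 200 nmole of a 16-mer random double-stranded DNA library in Tris/NaCl/DTT/glycerol buffer for 30 min at room temperature. The pools were then washed, crosslinked, proximity-ligated, amplified by PCR and sequenced on an Illumina NextSeq500.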

The target of a further experiment is T2, GABPA (Homo sapiens, UniProt Q06546 1-454).
T2 sequence: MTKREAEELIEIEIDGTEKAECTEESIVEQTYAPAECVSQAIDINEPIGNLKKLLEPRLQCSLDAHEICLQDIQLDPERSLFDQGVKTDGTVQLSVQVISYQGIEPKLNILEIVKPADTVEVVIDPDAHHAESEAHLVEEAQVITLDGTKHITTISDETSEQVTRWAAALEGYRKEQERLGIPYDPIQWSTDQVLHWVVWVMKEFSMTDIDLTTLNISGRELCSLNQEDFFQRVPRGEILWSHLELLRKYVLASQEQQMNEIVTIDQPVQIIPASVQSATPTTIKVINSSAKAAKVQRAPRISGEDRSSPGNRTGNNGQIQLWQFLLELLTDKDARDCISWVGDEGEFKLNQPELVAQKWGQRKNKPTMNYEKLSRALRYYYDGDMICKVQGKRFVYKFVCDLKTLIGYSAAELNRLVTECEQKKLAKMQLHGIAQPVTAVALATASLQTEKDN
In a few lines: as §1

For a further experiment, the target named is T3, ERG (Homo sapiens, UniProt P11308 1-479).
T3 sequence: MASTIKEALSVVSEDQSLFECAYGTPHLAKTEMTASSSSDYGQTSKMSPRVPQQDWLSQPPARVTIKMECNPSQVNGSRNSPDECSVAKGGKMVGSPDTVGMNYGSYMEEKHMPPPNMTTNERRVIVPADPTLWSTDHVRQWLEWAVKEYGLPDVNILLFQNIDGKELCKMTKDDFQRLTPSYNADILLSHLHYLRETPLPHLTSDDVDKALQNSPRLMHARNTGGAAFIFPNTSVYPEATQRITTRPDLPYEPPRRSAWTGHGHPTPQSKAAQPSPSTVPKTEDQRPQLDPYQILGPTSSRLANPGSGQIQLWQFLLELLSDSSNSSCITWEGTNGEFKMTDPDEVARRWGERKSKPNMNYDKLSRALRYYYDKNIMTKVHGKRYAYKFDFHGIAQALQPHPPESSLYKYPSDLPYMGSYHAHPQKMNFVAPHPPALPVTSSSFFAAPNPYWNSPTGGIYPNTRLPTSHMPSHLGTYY
Summed up:
as §1

The target in another experiment is ELF1 (Homo sapiens, UniProt P32519 1-619). In a few lines:
as §1

The next experiment concerns the target SPIB (Homo sapiens, UniProt Q01892 1-262). Summed up: as §1
The target of the next experiment is ELF4 (Homo sapiens, UniProt Q99607 1-663). Summed up:
as §1

The target of another experiment is T4, ELK4 (Homo sapiens, UniProt P28324-2 1-405).
T4 sequence: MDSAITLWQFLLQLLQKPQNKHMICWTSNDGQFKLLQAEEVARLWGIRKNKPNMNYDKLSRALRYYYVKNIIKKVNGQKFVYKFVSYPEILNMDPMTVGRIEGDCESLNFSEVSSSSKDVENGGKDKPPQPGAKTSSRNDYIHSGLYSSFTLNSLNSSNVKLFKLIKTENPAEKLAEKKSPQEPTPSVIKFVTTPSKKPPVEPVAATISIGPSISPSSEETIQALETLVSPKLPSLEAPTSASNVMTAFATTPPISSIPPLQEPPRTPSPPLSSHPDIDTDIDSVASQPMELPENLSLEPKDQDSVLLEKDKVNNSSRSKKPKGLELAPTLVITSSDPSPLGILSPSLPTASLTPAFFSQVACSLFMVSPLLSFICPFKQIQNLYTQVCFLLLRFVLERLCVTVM
In a few lines: as §1

Another experiment concerns the target T5, ELF3 (Homo sapiens, UniProt P78545 1-371).
T5 sequence: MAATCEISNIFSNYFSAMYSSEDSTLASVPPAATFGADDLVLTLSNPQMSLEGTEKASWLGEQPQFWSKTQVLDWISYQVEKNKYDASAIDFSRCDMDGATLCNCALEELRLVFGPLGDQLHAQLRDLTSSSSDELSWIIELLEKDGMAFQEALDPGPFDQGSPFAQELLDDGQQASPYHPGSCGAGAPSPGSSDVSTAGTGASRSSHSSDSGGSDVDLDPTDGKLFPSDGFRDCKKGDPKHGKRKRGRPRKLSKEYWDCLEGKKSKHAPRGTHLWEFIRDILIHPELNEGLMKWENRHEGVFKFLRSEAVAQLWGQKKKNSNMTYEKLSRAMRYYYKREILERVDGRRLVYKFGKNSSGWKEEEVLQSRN
In a few lines: as §1

Another experiment has as its target T6, ERF (Homo sapiens, UniProt P50548 1-548).
T6 sequence: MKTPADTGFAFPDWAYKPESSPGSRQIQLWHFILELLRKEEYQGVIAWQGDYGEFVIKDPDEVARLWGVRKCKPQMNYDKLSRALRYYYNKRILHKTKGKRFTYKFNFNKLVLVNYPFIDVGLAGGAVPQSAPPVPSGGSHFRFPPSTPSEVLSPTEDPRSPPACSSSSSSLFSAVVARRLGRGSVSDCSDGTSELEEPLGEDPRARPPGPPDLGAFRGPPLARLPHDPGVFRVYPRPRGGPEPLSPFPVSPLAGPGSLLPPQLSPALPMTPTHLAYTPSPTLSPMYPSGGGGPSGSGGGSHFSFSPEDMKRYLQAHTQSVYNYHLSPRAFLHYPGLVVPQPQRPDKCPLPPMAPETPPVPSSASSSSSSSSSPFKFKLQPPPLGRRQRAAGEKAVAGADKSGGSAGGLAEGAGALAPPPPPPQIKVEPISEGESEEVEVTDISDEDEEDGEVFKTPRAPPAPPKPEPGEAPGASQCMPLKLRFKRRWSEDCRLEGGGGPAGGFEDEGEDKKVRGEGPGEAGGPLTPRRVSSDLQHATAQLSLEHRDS
In a few lines:
as §1

A further experiment addresses T7, ETV3L (Homo sapiens, UniProt Q6ZN32 1-361).
T7 sequence: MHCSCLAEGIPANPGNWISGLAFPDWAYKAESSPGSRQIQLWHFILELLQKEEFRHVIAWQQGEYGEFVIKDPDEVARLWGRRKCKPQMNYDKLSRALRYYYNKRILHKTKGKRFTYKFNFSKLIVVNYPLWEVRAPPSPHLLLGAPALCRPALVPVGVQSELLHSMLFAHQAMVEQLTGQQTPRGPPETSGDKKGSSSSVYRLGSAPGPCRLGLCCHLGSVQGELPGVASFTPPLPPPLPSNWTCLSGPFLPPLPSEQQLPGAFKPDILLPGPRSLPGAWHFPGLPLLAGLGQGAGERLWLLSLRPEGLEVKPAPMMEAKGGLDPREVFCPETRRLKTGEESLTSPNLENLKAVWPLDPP
In a few lines: as §1

In a further experiment the target is T8, SPDEF (Homo sapiens, UniProt O95238 1-335).
T8 sequence: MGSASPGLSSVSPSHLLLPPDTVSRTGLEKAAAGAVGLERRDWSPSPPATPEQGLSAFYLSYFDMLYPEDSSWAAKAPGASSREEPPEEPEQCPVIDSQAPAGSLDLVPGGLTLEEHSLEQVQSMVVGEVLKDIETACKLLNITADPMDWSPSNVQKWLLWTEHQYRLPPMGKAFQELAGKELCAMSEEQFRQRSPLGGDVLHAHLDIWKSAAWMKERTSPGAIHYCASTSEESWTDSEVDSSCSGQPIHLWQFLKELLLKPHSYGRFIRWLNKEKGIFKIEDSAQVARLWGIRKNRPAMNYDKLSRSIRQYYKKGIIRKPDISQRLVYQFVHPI
In a few lines: as §1

A further experiment addresses T9, ETV3 (Homo sapiens, UniProt P41162-2 1-143).
T9 sequence: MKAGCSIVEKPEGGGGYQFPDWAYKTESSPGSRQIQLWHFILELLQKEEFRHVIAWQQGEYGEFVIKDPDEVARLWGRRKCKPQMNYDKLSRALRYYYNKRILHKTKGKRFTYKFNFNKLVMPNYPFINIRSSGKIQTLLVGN
Summed up:
as §1

A further experiment concerns the target ETV6 (Homo sapiens, UniProt P41212 1-452). Summed up: as §1
Another experiment concerns the target T10, FEV (Homo sapiens, UniProt Q99581 1-238).
T10 sequence: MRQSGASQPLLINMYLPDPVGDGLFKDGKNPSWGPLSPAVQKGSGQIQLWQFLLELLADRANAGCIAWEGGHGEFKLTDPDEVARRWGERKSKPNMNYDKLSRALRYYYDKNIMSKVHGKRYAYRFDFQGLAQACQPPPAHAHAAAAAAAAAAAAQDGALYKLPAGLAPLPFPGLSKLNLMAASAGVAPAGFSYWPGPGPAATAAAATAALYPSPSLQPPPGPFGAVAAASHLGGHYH
Summed up:
as §1

Chain of ELF4 (Q99607 whole entry): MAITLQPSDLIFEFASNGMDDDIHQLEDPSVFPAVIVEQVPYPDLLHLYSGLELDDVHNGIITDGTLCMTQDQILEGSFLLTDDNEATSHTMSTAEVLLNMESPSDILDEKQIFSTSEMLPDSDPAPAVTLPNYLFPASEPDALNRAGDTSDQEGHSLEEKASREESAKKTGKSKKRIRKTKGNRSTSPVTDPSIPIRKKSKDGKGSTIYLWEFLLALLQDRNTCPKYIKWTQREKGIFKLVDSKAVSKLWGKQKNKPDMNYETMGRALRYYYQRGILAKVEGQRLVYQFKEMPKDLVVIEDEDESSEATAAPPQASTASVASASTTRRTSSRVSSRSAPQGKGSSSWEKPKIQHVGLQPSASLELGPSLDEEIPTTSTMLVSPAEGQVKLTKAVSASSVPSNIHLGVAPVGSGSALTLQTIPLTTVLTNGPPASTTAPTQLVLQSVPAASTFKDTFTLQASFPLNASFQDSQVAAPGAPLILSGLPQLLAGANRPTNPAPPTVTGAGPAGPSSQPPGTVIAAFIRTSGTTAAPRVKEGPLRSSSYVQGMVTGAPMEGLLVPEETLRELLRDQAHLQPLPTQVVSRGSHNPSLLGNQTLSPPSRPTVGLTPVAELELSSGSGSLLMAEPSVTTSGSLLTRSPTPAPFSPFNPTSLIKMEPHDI
Chain of ETV6 (P41212 whole entry): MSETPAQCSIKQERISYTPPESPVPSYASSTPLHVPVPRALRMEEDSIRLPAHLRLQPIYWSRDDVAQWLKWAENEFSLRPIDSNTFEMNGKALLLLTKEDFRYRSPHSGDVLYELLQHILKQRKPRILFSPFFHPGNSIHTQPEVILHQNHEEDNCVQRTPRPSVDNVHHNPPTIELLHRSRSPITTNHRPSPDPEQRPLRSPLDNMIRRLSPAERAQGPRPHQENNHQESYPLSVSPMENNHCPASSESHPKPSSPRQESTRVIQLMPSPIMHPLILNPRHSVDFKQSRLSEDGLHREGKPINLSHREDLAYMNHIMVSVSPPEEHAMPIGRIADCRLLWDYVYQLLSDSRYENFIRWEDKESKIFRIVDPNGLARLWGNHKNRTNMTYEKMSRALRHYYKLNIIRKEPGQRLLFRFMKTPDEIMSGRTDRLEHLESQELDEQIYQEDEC
Chain of SPIB (Q01892 whole entry): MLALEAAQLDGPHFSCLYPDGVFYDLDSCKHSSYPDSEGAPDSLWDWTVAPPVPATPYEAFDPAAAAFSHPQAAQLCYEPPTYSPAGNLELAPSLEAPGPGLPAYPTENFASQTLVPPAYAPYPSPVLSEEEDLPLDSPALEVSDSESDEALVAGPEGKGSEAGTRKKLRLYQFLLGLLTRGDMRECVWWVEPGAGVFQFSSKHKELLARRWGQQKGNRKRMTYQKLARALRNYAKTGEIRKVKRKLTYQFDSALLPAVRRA
Chain of ELF1 (P32519 whole entry): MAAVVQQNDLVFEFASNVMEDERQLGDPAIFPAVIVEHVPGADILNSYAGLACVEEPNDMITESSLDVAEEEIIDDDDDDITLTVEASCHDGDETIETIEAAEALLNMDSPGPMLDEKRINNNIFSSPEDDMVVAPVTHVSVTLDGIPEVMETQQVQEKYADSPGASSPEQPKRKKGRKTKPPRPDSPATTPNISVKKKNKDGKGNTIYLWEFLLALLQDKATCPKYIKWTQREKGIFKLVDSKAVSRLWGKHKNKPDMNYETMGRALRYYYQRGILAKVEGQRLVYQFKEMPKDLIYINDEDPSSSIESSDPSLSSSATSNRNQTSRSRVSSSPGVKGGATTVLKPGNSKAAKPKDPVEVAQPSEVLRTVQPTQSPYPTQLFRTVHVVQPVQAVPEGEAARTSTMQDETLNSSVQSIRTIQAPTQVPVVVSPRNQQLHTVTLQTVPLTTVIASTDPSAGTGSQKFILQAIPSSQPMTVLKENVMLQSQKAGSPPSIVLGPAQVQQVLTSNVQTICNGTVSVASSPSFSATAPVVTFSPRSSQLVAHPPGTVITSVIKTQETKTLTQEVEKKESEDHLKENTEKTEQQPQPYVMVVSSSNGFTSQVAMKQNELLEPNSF

In the case of CACCTG, the binding signal with ELK1 was 1.06 fold enrichment (6-mer frequency, TF over GST control); with GABPA, 1.01 fold enrichment (6-mer frequency, TF over GST control); with ERG, 1.06 fold enrichment (6-mer frequency, TF over GST control); with ELF1 it was 1.09 fold enrichment (6-mer frequency, TF over GST control); with SPIB it was 1.03 fold enrichment (6-mer frequency, TF over GST control); with ELF4, 1.08 fold enrichment (6-mer frequency, TF over GST control). For the same sequence, the binding signal is 1.09 fold enrichment (6-mer frequency, TF over GST control) with ELK4; 1.05 fold enrichment (6-mer frequency, TF over GST control) with ELF3; 1.07 fold enrichment (6-mer frequency, TF over GST control) in the experiment with ERF; 1.05 fold enrichment (6-mer frequency, TF over GST control) with ETV3L; 1.07 fold enrichment (6-mer frequency, TF over GST control) in the experiment with SPDEF; 1.03 fold enrichment (6-mer frequency, TF over GST control) with ETV3. Also, the binding signal in the experiment with ETV6 is 1.06 fold enrichment (6-mer frequency, TF over GST control).

For AGGTAC, the binding signal with ELF4 was 1.01 fold enrichment (6-mer frequency, TF over GST control).

With GCCACC, the binding signal in the experiment with FEV was 1.01 fold enrichment (6-mer frequency, TF over GST control); with ELF4, 1 fold enrichment (6-mer frequency, TF over GST control); in the experiment with ELK4, 1.03 fold enrichment (6-mer frequency, TF over GST control).

These data come from PMC7862700, “An all-to-all approach to the identification of sequence-specific readers for epigenetic DNA modifications on cytosine”.
